The structures appear in SMILES notation. In all, about 190,000 compounds went through this assay and about 1,300 (0.68%) were called active. This is one part of a sample in which actives are shown more often than they occur. Rule as the data show it: active = inhibition above about 50%; inactive = the rest.

In this test the target is Mannose-6-phosphate isomerase (Homo sapiens) (UniProt P34949). Description: MPI inhibition at elevated mannose 6-phosphate – biochemical, fluorescence intensity, high mannose 6-phosphate, primary screen (AID 1220). The following applies: recombinant PMI enzyme, coupled fluorescence intensity; at 20 µM; stronger effect = higher value.
Sequence of Mannose-6-phosphate isomerase (Homo sapiens) (P34949 whole entry, looked up): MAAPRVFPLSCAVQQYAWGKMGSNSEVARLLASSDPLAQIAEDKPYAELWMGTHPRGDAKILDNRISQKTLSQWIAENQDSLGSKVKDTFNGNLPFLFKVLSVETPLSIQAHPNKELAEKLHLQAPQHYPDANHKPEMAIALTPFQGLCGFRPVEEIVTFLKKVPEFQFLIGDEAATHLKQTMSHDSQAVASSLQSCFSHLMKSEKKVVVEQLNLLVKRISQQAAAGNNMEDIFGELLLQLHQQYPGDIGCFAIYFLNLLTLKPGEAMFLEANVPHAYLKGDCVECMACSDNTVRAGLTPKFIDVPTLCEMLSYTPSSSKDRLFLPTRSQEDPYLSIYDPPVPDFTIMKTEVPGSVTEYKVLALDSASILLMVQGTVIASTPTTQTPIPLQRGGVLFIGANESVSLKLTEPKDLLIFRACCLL
In the case of `N#Cc1c2c(c(NCc3cccnc3)n3c1nc1ccccc13)CCC2`, the inhibition was 11.3% (inactive).

As to `CCOC(=O)c1cc2c(ccn2C)n1Cc1cc(C)ccc1C`, the inhibition was 22.9% (inactive).

In the case of `CC(C)Cc1nc(N2CCC(C(N)=O)CC2)c2nnn(Cc3ccccc3)c2n1`, the inhibition was -15% (inactive). Consider `CCN(Cc1cc(=O)n2ccsc2n1)Cc1nc2ccccc2c(=O)[nH]1`, for which the inhibition is -3.9% (inactive). Next, `CCN(CC)c1ccc(/C=N/N=C(c2ccccc2)c2ccccc2)c(O)c1`: 4.8% (inactive); `CN(C)c1nc(-c2ccccc2)ncc1S(=O)(=O)c1ccccc1`: 14.6% (inactive). Take `O=C(NC(=S)NCCCN1CCOCC1)c1cccc2ccccc12`: the inhibition is 1% (inactive).

For `O=C(COC(=O)c1cccs1)NCc1ccco1`, the inhibition is -3.4% (inactive).

On to `CC(C)CN(Cc1c(O)ccc2ccccc12)CC(C)C`, for which the inhibition is 68.8% (active).

For `Cc1ccc(N(CC(=O)Nc2ccc(F)c(Cl)c2)S(=O)(=O)c2c(C)noc2C)cc1`, the inhibition is 11.9% (inactive). Next, `O=C(CSc1nnc2ccccn12)Nc1ccc2c(c1)OCO2`: 13.7% (inactive). With `CC(=O)Nc1ccc(NC2=C(Cl)C(=O)c3ccccc3C2=O)cc1`, the inhibition is 57.8% (active).

For `Fc1ccc(NC(=S)N2CCn3cccc3C2c2cccnc2)cc1` (centres undefined), the inhibition was 1% (inactive). With `Nc1n[nH]c(-c2ccccc2[N+](=O)[O-])n1`, the inhibition was -2.3% (inactive). With `COP(=O)(OC)c1nc(-c2ccccc2)oc1N1CCOCC1`, the inhibition was -10.4% (inactive). Take `COc1ccc(CNCC(O)(c2ccc(Cl)cc2)c2ccc(Cl)cc2)cc1OC`: the inhibition was 55.1% (active). `Cc1c(Cl)sn(-c2ccc(Cl)cc2)c1=O`: the inhibition is -4.6% (inactive). For `COc1ccc(C2CCCN2C(=S)Nc2ccc(C)cc2Cl)cc1OC` (centres undefined) the value was 2.1% (inactive); for `COc1ccc(C(CC(=O)Nc2cc([N+](=O)[O-])ccc2OC)c2ccccc2)cc1` (centres undefined), 54.1% (active).

Turning to `COc1ccc(S(=O)(=O)Nc2cc3c4c(oc3c3ccccc23)CC(C)(C)CC4=O)cc1`, the inhibition is 50.1% (active). For `Cc1ccc(/C=N/NC(=O)c2nnn(-c3nonc3N)c2CSc2ccc(Cl)cc2)cc1` the value was -7% (inactive). For the compound `O=[N+]([O-])c1ccccc1/C=N/n1c(-c2cccnc2)n[nH]c1=S`, the inhibition is 3.5% (inactive). Consider `O=C(O)c1ccccc1OC(=O)C12CC3CC(CC(C3)C1)C2`, for which the inhibition was 2.3% (inactive).

Consider `CCCCN(C)C(=O)c1cc2cc3cc(OC)ccc3nc2o1`, for which the inhibition was 16.4% (inactive). Next, `CCN(CC)S(=O)(=O)c1ccc(N2C(=O)Nc3ccccc3N2O)cc1`: -8.2% (inactive); `CCOC(=O)N/N=C1\CC(C)CC(C)(C)C1` (centres undefined): 4.2% (inactive). For the compound `COc1c(Cl)cc(C(=O)Nc2ccccc2C(=O)O)cc1Cl`, the inhibition was 0.7% (inactive). For the compound `O=C(CCn1c(=O)sc2ccccc21)NCc1cccs1`, the inhibition is -0.4% (inactive). In the case of `COc1cccc(OC)c1C(=O)Nc1ccc(NC(=O)c2ccco2)cc1`, the inhibition was 3.3% (inactive). `CN1CCN(C(c2cccnc2)c2ccc3cccnc3c2O)CC1` (centres undefined): the inhibition was 39.6% (inactive). `CCN(CC)S(=O)(=O)c1cccc(NC(=O)c2cc(=O)[nH]c3ccccc23)c1`: the inhibition was 4.5% (inactive). As to `COc1ccc2nc(NC(=O)Nc3cccc4ccccc34)sc2c1`, the inhibition was 58.6% (active). Take `N#C/C(=C\c1ccc(N2CCOCC2)o1)c1nc2ccccc2[nH]1`: the inhibition is 45.8% (inactive).

In the case of `CCC(CO)NCc1ccc(OCC(=O)Nc2cccc(C(F)(F)F)c2)c(OC)c1` (centres undefined), the inhibition was -1.3% (inactive).

As to `O=C1CN(C(=O)c2cc(Br)c(Br)s2)c2ccccc2N1`, the inhibition was 61.5% (active). `N#Cc1c(NC(=O)CSc2nnc(-c3ccccc3)o2)sc2c1CCCC2`: the inhibition is 4.2% (inactive). Turning to `O=C1CCCC2=C1C(c1ccccc1)CC(=O)N2c1ccc(F)cc1F` (centres undefined), the inhibition is 5.4% (inactive). Consider `O=C(O)C1=C[C@@H](c2ccccc2)C[C@@H](OCc2ccc(CO)cc2)O1`, for which the inhibition is -9.3% (inactive). As for `COc1cc(C(=O)NCCC(=O)N2CCN(C)CC2)cc(OC)c1OC`, the inhibition is -1% (inactive).

As for `CCCn1cc(S(=O)(=O)CC(=O)Nc2ccc(OCC)cc2)c2ccccc21`, the inhibition is 17.3% (inactive). With `NC(=O)NC(=O)CC1S/C(=N/N=C2/NC(=O)CS2)NC1=O` (centres undefined), the inhibition was 24.9% (inactive).

As for `Clc1ccc(CSc2ncnc3nc[nH]c23)cc1`, the inhibition is 3.6% (inactive).

For `CN(C)CCCN1C(=O)c2cccc3c([N+](=O)[O-])ccc(c23)C1=O`, the inhibition was 29.6% (inactive). In the case of `C/C(=N\NC(=O)CNc1cccc2ccccc12)c1ccc(Br)s1`, the inhibition was 52% (active). Take `COCc1ccc(CN2CCc3c([nH]c4ccccc34)C2C(C)(C)C)o1` (centres undefined): the inhibition was 14.1% (inactive).

For the compound `CN(CCO)c1cc(N2CCCCC2)c2nonc2c1[N+](=O)[O-]`, the inhibition is 42.4% (inactive). Consider `Cc1ccc(C)n1-c1cc(S(=O)(=O)N2CCOCC2)ccc1N1CCCC1`, for which the inhibition is 17% (inactive). For the compound `Cc1ccc2sc(N(CCCN(C)C)C(=O)c3ccc(Br)s3)nc2c1C`, the inhibition was -10.3% (inactive). Consider `O=c1c(-c2ccccc2)nc(-c2ccccc2)cn1O`, for which the inhibition is 3.4% (inactive).

Turning to `COc1ccccc1C(=O)Nc1nc(N)n(-c2ccccc2)n1`, the inhibition was -3.7% (inactive). `CN(CCO)c1cc(N2CCN(C(=O)c3ccco3)CC2)c2nonc2c1[N+](=O)[O-]`: the inhibition is 12.4% (inactive). With `O=C(OCc1cccnc1)C1=Cc2ccccc2OC1`, the inhibition is -1.4% (inactive). As to `O=C(CNC(=S)N(CCCN1CCOCC1)Cc1cccs1)N1CCCC1`, the inhibition was -5% (inactive). As to `O/N=C1/CCSc2ccccc21`, the inhibition is 9.7% (inactive). `COc1cc(CN2CCN(Cc3ccc(C)cc3)C(CCO)C2)cc(OC)c1O` (centres undefined): the inhibition is 61.9% (active). As to `CCOc1cc(N2CCOCC2)c(OCC)cc1NC(=O)c1cc(C)cc(C)c1`, the inhibition was 40.8% (inactive). For `CNc1nc(-c2c[nH]c3ccccc23)cs1` the value was -53.9% (inactive); for `N#CC1=C2SCN(Cc3ccco3)CN2C(=O)CC1c1ccc(Cl)cc1` (centres undefined), 53.5% (active); for `CCOC(=O)c1c(C)[nH]c(C)c1-c1ccccc1OC`, 1.6% (inactive). For the compound `O=C(Nc1ccccc1)Nc1cccn(Cc2c(F)cccc2Cl)c1=O`, the inhibition is 35.6% (inactive). Regarding `Cc1ccc(OCCn2c(Br)nc3c2c(=O)n(C)c(=O)n3C)cc1`, the inhibition is 52.7% (active). For `COc1ccc(S(=O)(=O)N2CCc3ccccc32)cc1NC(C)=O` the value was 1.8% (inactive); for `Cc1ccc(S(=O)OCC(=O)Nc2cc(Cl)ccc2N2CCOCC2)cc1` (centres undefined), 52% (active). With `CC(C)(C)NC(=O)NC(=O)CN1CCN(c2ccc(O)cc2)CC1`, the inhibition was 62.6% (active). Next, `CCOC(=O)c1nn(-c2ccc(C)c(C)c2)cc1O`: 12.2% (inactive); `COc1ccccc1/C=N/Nc1nncc2ccccc12`: -1.9% (inactive). For `O=C(C1=C[C@@H](c2coc3ccccc3c2=O)C[C@@H](OCc2ccc(CO)cc2)O1)N1CCOCC1`, the inhibition is -6.8% (inactive). For `COc1ccc(NC(=O)c2ccc(-n3cccn3)nc2)cc1`, the inhibition is 0.8% (inactive).

On to `Oc1ccc2ccccc2c1/C=N/c1nccs1`, for which the inhibition is 62% (active). For `O=C(Oc1cccc(O)c1)C1CCCCC1`, the inhibition was 13% (inactive). As for `O=C(NCC1CCCCC1)C1CCCN(C(=O)NC2CCCCC2)C1` (centres undefined), the inhibition is -1.6% (inactive).

`Cc1c(C(=O)Oc2cccc3cccnc23)cccc1[N+](=O)[O-]`: the inhibition was 36.1% (inactive).

On to `COc1ccc2c(c1)OC13CCN(C)CC1C2C(C(=O)c1ccc(F)cc1)C(=O)N3` (centres undefined), for which the inhibition is -3.5% (inactive). For the compound `CCN(C(=O)CN1CCN(c2ccccc2)CC1)c1c(N)n(Cc2ccccc2)c(=O)[nH]c1=O`, the inhibition is 7.8% (inactive). With `CN(C)/C=C/C(=O)c1cnc(-c2ccc(Cl)cc2)s1`, the inhibition is 0.9% (inactive). `Clc1ccc(/C=N/c2c(-c3ccc(Cl)cc3)nc3n2CCS3)cc1`: the inhibition was 0.3% (inactive). Take `CNC(=O)c1ccc(-c2sc3nc(N4CCOCC4)c4c(c3c2N)CC(C)(C)OC4)o1`: the inhibition is 48.4% (inactive). `CCN(CC)c1ccc(/C=C2/SC(=O)N(C(C)C)C2=O)o1`: the inhibition is 51.9% (active).

In the case of `Cc1ccc(N=Cc2ccc(N(C)C)cc2)cc1`, the inhibition was 9.3% (inactive). Turning to `CCOc1ccc(N=C(NN)c2ccc3ccccc3n2)cc1`, the inhibition is -57.4% (inactive).

Consider `CCCn1c(O)c(CN2CCCC(C)C2)c(C)c(C#N)c1=O` (centres undefined), for which the inhibition was 39.4% (inactive). On to `COc1ccc(-c2csc(Cc3nnc(N4CCOCC4)n3-c3ccccc3)n2)cc1OC`, for which the inhibition was -41% (inactive).

With `CCCCn1c(N)c(S(=O)(=O)c2ccc(C)cc2)c2nc3ccccc3nc21`, the inhibition was 20.2% (inactive). Consider `Cc1[nH]nc2ncc(C(=O)c3cc(F)ccc3O)cc12`, for which the inhibition was -5.1% (inactive). For `CCCSc1cc(NCCOC(=O)CCC)c([N+](=O)[O-])c2nonc12` the value was 50.7% (active); for `COc1ccc(N2C(=O)CC(n3c(CCCCO)nc4ccccc43)C2=O)cc1` (centres undefined), -9.5% (inactive); for `N/C(=N\OC(=O)c1cc(Cl)ccc1Cl)c1ccccn1`, -10.6% (inactive). In the case of `O=c1oc2c(O)c(O)cc3c(=O)oc4c(O)c(O)cc1c4c23`, the inhibition was 61.2% (active).

Regarding `O=C1NC(=S)S/C1=C\c1ccc(SCc2ccco2)o1`, the inhibition was 7.7% (inactive).

`O=C(NCc1ccc(/C=c2\sc3n(c2=O)CCN=3)o1)C(=O)Nc1ccccc1`: the inhibition was 50.9% (active). Consider `Cc1cc(N2CCN(C)CC2)nc2ccc(NC(=S)N3CCOCC3)cc12`, for which the inhibition was 23.9% (inactive).

For `CCc1ccc(NC(=S)N2CCCCCCC2)cc1`, the inhibition was -7.1% (inactive).

As for `CCCC(=O)NC(c1ccc(OC)c(OC)c1)c1c(O)ccc2ccccc12` (centres undefined), the inhibition was 23.2% (inactive).

As to `C/C(=N\N=C\c1ccc(N(C)C)cc1)c1cccc([N+](=O)[O-])c1`, the inhibition was -128% (inactive). For `Cc1ccccc1NC(=S)N1CCOCC1`, the inhibition was -2.1% (inactive). Next, `Cc1ccc(NCc2nnc(SCC(=O)NCc3ccco3)n2CC2CCCO2)c(C)c1` (centres undefined): 8% (inactive); `COc1cc2c(cc1OC)-c1cc3ccc4c(c3c[n+]1CC2)OCO4`: 53.6% (active). Consider `N#C/C(=C\c1cc(Cl)cc(Cl)c1O)C(=O)NC1CCCCC1`, for which the inhibition is 66.7% (active). With `CCCCc1ccc(-n2nnnc2SCC(=O)Nc2cc(OC)c([N+](=O)[O-])cc2C)cc1`, the inhibition is 10.1% (inactive).
